Source: PMC13494018
Values without a mark were called inactive. No rule for the calls is given here.

B1: design_617_b3fadc1d-0db4-4da8-8433-818493aa2ab2_1528_dldesign_0_cycle1_af2pred (protein)
chain: AQAVLQAASEAMVEAARVGSRASPEDRARLRALLAATSTAAIAAARGDGQAALDQAAALAAELTAAVEAVKARA
B2: design_617_b3fadc1d-0db4-4da8-8433-818493aa2ab2_1081_dldesign_0_cycle1_af2pred (protein)
chain: GEEAAKKAQELVEKIKKLAKEIAAGTAEQAAKLLEEALKYAKEAYKLAAKADPETAAKLSAAANEELAKANRAAIALQRA
B3: design_617_b3fadc1d-0db4-4da8-8433-818493aa2ab2_1373_dldesign_0_cycle1_af2pred (protein)
chain: DAALRFAEAQLRRIERLAAEIIALGGPAWAPEAEALVAEAREALELIKTDPGAGMALLIETIERAYALLAEVRAAAA
B4: design_617_b3fadc1d-0db4-4da8-8433-818493aa2ab2_1608_dldesign_0_cycle1_af2pred (protein)
chain: SEAERIAKAAKEMIEQQKKAGVEGSPVSAEISAKNMEANAKAHSKAIIAADPKTGKKLAKEVKKYAEEAKKEVEEAAKKKLAA
B5: design_617_b3fadc1d-0db4-4da8-8433-818493aa2ab2_1083_dldesign_0_cycle1_af2pred (protein)
chain: GDPEASKEALEYAKKAEELVKKAEELKDNPELAKKLIEEAKKHIHLALAEAGKAYPEVAQKVLTTVEKVLEKIKEL
B6: design_617_b3fadc1d-0db4-4da8-8433-818493aa2ab2_1042_dldesign_0_cycle1_af2pred (protein)
chain: MSAAEIIREALKLLKEAAKAAATDPAKAKELADKAIALGKENQGAALLLSNTARNLAATATPEEAAFLLEVAERARAVAEAL
B7: design_617_b3fadc1d-0db4-4da8-8433-818493aa2ab2_1106_dldesign_0_cycle1_af2pred (protein)
chain: GARARMEASIAQARELAAAAVAQAAAVDPAAAAAAAAALDALLAAAEAALAAGDYDAAAAAINAAVTLAIKWMQAAAAA
B8: design_617_b3fadc1d-0db4-4da8-8433-818493aa2ab2_734_dldesign_0_cycle1_af2pred (protein)
chain: MAEEIIREATRVATEAARLAVKYGNEVANKALALAVEAMELAASGENAEEAKKKLEEAKKLLEEAKKIAKEKE
B9: design_617_b3fadc1d-0db4-4da8-8433-818493aa2ab2_797_dldesign_0_cycle1_af2pred (protein)
chain: AEELAEEAKKYIEEARKKVTELYNEAGATELAEEANEKLESAREIVESGREHPELLPAAVAFARSVADAQLRKAESLV
B10: design_617_b3fadc1d-0db4-4da8-8433-818493aa2ab2_1296_dldesign_0_cycle1_af2pred (protein)
chain: DGEKIQEVLDKAKELYKIAKEIEKKNPEYGKEILKLVQEALSLIAKGNAEEAMKKMEEAEKYAEEVKKKLKEEE
B11: design_617_b3fadc1d-0db4-4da8-8433-818493aa2ab2_977_dldesign_0_cycle1_af2pred (protein)
chain: AQAVQEKAAKALATASEVAEKDQSLVPEATEAMNKASQGVALVVAGNTEEGQKLVEEALKTAEKLKKKLE
B12: design_617_b3fadc1d-0db4-4da8-8433-818493aa2ab2_820_dldesign_0_cycle1_af2pred (protein)
chain: AEGKALVEQAKALAAQGAAHPQHAAAVAGTLANIGKYLAKLGPEYAKAAADVLNAFAKAVPSVAAQAKAAAAELEKLAKEA
B13: design_617_b3fadc1d-0db4-4da8-8433-818493aa2ab2_943_dldesign_0_cycle1_af2pred (protein)
chain: AEAAQEAAVADMEKAAAIAKKYAELFPSTADALIKAAEDALAAVKANKETAAETAKAGLKALNATIAAAMRQALADSAA
B14: design_617_b3fadc1d-0db4-4da8-8433-818493aa2ab2_1433_dldesign_0_cycle1_af2pred (protein)
chain: GVAEQAIRGLARNTVAAIEAGTLTEEGLEKALELIRGIGEAAGPAARAVAEEAIERVREAWERRKRAEAEAAAA
B15: design_617_b3fadc1d-0db4-4da8-8433-818493aa2ab2_655_dldesign_0_cycle1_af2pred (protein)
chain: AEEEERLRRQAEGLYELTKAVAEYLAKNPAAAEQAKALKEKAEKAFEEGMKEHPAEAIRRLQAVLNEASRAAIAASA
B16: design_617_b3fadc1d-0db4-4da8-8433-818493aa2ab2_944_dldesign_0_cycle1_af2pred (protein)
chain: AEAAAIEQLNTAVEIIESAAKAGERFARAAAGLFITLARQYADVVPKETLTALAERATAAAAPVPAVAERLAAALQEVIEA
B17: design_617_b3fadc1d-0db4-4da8-8433-818493aa2ab2_836_dldesign_0_cycle1_af2pred (protein)
chain: VTPEEAKKRVEELVEEAIKLAEKADPAEAEKIRKTYETEGPLAAAAVIWAIGNRFAEKPETKEIGERLRELAIEAIRLLLAAAAA
B18: design_617_b3fadc1d-0db4-4da8-8433-818493aa2ab2_1003_dldesign_0_cycle1_af2pred (protein)
chain: KAAALHAIKVAETLLKKAKEFLEKGKEEGPEYYKMAYATAQSAILVAQGAVEVAKKVSKKLYKKAKKLLEEAKKLAEEAKKLAE
B19: design_617_b3fadc1d-0db4-4da8-8433-818493aa2ab2_1384_dldesign_0_cycle1_af2pred (protein)
chain: MEELMEKVKSLGQAAIVAATAAKSAAAAGNTDAARVLLAQARRWLEEAGEAAEKAGEEAKEVYEEVRKVVEAEIAAAEAAIAAA

Target: CD276, Q5ZPR3
Sequence (Q5ZPR3 whole entry): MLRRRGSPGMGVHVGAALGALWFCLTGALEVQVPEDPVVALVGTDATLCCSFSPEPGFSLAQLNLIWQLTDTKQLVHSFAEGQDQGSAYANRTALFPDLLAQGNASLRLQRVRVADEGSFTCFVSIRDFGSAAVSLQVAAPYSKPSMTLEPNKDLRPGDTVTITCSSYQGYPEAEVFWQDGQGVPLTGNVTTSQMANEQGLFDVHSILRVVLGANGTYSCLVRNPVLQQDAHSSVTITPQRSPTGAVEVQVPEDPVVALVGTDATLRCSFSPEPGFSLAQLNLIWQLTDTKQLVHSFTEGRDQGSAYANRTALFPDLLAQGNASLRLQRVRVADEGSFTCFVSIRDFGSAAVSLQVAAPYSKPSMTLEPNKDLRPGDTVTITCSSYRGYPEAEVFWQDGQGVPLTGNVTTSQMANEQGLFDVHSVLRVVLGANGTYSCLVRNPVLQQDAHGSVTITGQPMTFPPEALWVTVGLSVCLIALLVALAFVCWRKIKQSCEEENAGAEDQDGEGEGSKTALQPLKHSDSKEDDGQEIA

Binder	binding in a display sort
B1	not found
B2	not found
B3	not found
B4	not found
B5	not found
B6	not found
B7	not found
B8	not found
B9	not found
B10	not found
B11	not found
B12	not found
B13	not found
B14	not found
B15	not found
B16	not found
B17	not found
B18	not found
B19	not found
